FBW7 act – activators of human E3 ligase FBW7. Q969H0. 650,000 compounds, 0.13% hits. AlphaScreen FBW7–phospho-cyclin E peptide binding, activator screen. normalized activity (activation), % at 26.1 µM; in the data active = normalized activity above about 1.9%;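 note: purified mutant Fbw7 with reduced substrate affinity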
Target sequence (Q969H0 whole entry, looked up): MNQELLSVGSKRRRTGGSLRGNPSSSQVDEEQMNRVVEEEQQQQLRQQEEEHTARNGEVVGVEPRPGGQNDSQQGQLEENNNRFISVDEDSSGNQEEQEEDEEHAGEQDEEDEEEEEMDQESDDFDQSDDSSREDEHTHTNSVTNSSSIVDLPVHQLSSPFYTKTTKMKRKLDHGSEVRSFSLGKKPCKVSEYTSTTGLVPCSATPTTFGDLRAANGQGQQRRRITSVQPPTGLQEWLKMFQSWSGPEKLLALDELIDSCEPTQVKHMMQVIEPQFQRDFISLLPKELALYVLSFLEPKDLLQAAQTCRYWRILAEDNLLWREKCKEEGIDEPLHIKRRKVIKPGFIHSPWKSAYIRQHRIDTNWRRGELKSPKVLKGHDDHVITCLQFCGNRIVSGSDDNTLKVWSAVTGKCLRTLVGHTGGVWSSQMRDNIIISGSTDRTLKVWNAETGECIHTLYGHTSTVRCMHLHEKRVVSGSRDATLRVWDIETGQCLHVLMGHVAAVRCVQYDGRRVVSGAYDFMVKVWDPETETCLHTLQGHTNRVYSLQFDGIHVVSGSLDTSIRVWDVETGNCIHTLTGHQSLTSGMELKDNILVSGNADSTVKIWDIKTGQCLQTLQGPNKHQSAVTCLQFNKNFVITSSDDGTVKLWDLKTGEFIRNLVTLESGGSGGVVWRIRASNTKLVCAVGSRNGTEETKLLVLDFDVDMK
MITF primary – blocks human microphthalmia-associated transcription factor | inhibition, % at 2.6 µM | 650,000 compounds, 0.91% hits | O75030 | AlphaScreen MITF homodimerization, bead proximity signal | AID 1259374; in the data active = inhibition above about 50%
GPR151 activ – activates the human receptor GPR151; 650,000 compounds, 1% hits; AID 1508602; activation, % at 11.2 µM; PathHunter beta-arrestin GPR151 cells, luminescence; Q8TDV0; in the data active = activation above about 4.9%
TEAD-YAP block – TEAD-YAP interaction inhibition | HEK-TIYL cells, TEAD-Gal4/YAP UAS-luciferase luminescence | inhibition, % at 9.12 µM | 640,000 compounds, 1.4% hits | AID 1259422; in the data active = inhibition above about 32%
Large screens that a line does not name were inactive. This is a sample that favours compounds with a hit; in the whole collection about 3.5% have one here.

CCOC(=O)N1CCN(S(=O)(=O)c2ccc(C(=O)NC3Sc4c(ccc5ccccc45)N3C)cc2)CC1 (configuration not stated)	none
COc1cccc(NC(=O)NC(C)(C)C)c1	none
COc1ccccc1NC(=O)CC(NCCCN1CCOCC1)C(=O)O (configuration not stated)	none
CCn1cnc2c(Nc3ccc(F)cc3)ncnc21	TEAD-YAP block 34
O=C(Nc1ccc(Br)cc1)c1cccc(S(=O)(=O)NCc2ccccc2)c1	TEAD-YAP block 40.6
COc1ccc(N=C(C)c2c(C)[nH]n(-c3ccccc3)c2=O)c(OC)c1	none
COc1ccc(N(CC(=O)Nc2cc(C)[nH]n2)C2=NC3CS(=O)(=O)CC3S2)cc1 (configuration not stated)	none
O=C(Nc1ccc(F)cc1)c1cc([N+](=O)[O-])ccc1Cl	TEAD-YAP block 32.7
O=C(/C=C/Nc1ccccc1I)c1ccccn1	TEAD-YAP block 80
COC(=O)c1ccc2c(c1)sc1nc(-c3ccccc3)cn12	TEAD-YAP block 65
CCc1ccc(NC(=O)C23CC4CC(CC(C4)C2)C3)cc1	none
Fc1ccc(C2C=C(c3ccc(Br)cc3)Nc3nnnn32)cc1 (configuration not stated)	none
O=C(NCC1CCCO1)C1CCN(C2CCN(C/C=C/c3ccco3)CC2)CC1 (configuration not stated)	none
Cc1noc(/C=C/N(C)C)c1S(=O)(=O)N1CCc2ccccc2C1	none
N#C/C(=C\c1ccco1)C(=O)OCCN1C(=O)c2ccccc2C1=O	none
CC(C)NCC(O)COc1ccc2c(c1)CCC2 (configuration not stated)	none
CC(C)n1c(O)c(N=NC(=O)Cc2csc(N3CCOCC3)n2)c2ccccc21	TEAD-YAP block 82
CC(C)(C)c1nc2scc(-c3ccccc3)c2c(=O)o1	none
CCOC(=O)/C(C#N)=C\C=C1C=CN(Cc2ccccc2)C=C1	none
CC(NC(=O)c1cc(S(=O)(=O)N2CCc3ccccc32)cn1C)c1ccccc1 (configuration not stated)	none
c1ccc(Nc2nccn3c(-c4ccoc4)cnc23)cc1	TEAD-YAP block 66.2
Cc1ccc(CNC(=O)CCS(=O)(=O)c2cccc3nonc23)o1	none
O=C(N1CCN(c2ccccn2)CC1)N1c2ccccc2Sc2ccccc21	TEAD-YAP block 51
COc1cccc(Nc2cc(N3CCCCC3C)c3noc4c3c2C(=O)c2ccccc2-4)c1 (configuration not stated)	MITF primary 69.0
CC(C)(C)c1csc(-c2cnn(-c3ccc(F)cc3)c2N)n1	none
Cc1cc([N+](=O)[O-])ccc1NC(NC(=O)c1ccco1)C(=O)c1ccccc1 (configuration not stated)	none
CCCCCCSc1nnc(-c2ccc3[nH]c(C)c(C)c3c2)n1-c1ccccc1	none
COc1ccc(CSc2n[nH]c(C)n2)cc1Br	TEAD-YAP block 34
O=C(Nc1ccc(F)c(Cl)c1)c1ccccc1C(=O)c1ccc(Cl)c([N+](=O)[O-])c1	none
O=C(Nc1ccc(Oc2ccccc2)cc1)c1cccc(S(=O)(=O)N2CCOCC2)c1	TEAD-YAP block 34
N#CSCCCOc1ccc2ccccc2c1	TEAD-YAP block 47
COc1ccc(CNC(=O)c2cnc3ccccn23)cc1	none
COc1cc(Nc2nc(Nc3ccccc3)nc3nc[nH]c23)cc(OC)c1OC	none
CC(=O)N1CCN(CC(=O)NC(c2ccccc2)c2ccccc2)CC1	FBW7 act 6.2
Cc1cc(C)c(C(=O)/C=C/c2ccccn2)c(=O)[nH]1	TEAD-YAP block 76.8
Cc1cc(C)nc(Nc2ccc(Nc3ccccc3)cc2)n1	TEAD-YAP block 33
C=CCNC(=S)N/N=C/c1ccc(C(F)(F)F)cc1	TEAD-YAP block 44
Nc1cccc(-c2cnc3c(Nc4ccc(Cl)cc4)nccn23)c1	TEAD-YAP block 64.6
O=C(Nc1ccccc1-c1nc2ccccc2[nH]1)C1CC1	TEAD-YAP block 38.2
Cc1ccnc(SCc2cc(=O)c(OC(=O)c3cc(Cl)ccc3Cl)co2)n1	none
Cc1ccc(C(=O)N/C(=C\c2ccc(F)cc2)C(=O)NCCCn2ccnc2)cc1	none
Cc1ncc(CO)c(/C=N/Nc2ccc3ccccc3n2)c1O	TEAD-YAP block 52
CC(=O)c1ccc(NC(=O)CSc2nnc(C3CC3)n2C)cc1	none
CC(C)n1cnc2c(NCc3nc4ccccc4[nH]3)nc(Nc3ccncn3)nc21	TEAD-YAP block 86.2
COc1cc(C(=O)N/N=C/c2ccc(O)cc2)cc(OC)c1OC	TEAD-YAP block 56.8
NC1=NC(=O)C(CC(=O)Nc2ccc(NC(=O)CC3SC(N)=NC3=O)cc2)S1 (configuration not stated)	MITF primary 55
CCOC(=O)N1CCN(S(=O)(=O)c2ccc(C(=O)Nc3nc(-c4ccc(F)cc4)cs3)cc2)CC1	none
O=C(Nc1cccc(F)c1)c1ccccc1Br	none
Cc1ccc(-c2ncn(-c3ccc(Nc4ncc(F)c(-c5cnn(C)c5)n4)cc3)n2)cn1	TEAD-YAP block 46
O=C(CN1CCN(C/C=C/c2ccccc2)CC1)NCCCc1ccccc1	none
FC(F)(F)c1cnc(Nc2ccccn2)cc1Nc1ccccn1	TEAD-YAP block 54
CCOCCn1cnc2sc(C(=O)Nc3cnc4ccccc4c3)c(C)c2c1=O	TEAD-YAP block 79
Cc1cc(/C=C2\C(=O)NC(=O)N(c3ccc(F)cc3)C2=O)c(C)n1C1CC1	none
CN(C)c1cc2c(c(N(C)C)c1)C(=O)c1ccccc1C2=O	MITF primary 54.2
COc1cccc(O)c1O	MITF primary 89.5, TEAD-YAP block 43.3
CCN(CC)S(=O)(=O)c1cc(C(=O)Oc2cccc(NC(=O)c3ccc([N+](=O)[O-])cc3)c2)ccc1C	TEAD-YAP block 36
c1ccc(-n2cnc3c(NCc4nc5ccccc5[nH]4)nc(Nc4ccncc4)nc32)cc1	TEAD-YAP block 72.6
COc1ccccc1NC(=S)NCCN1CCOCC1	none
COc1ccc(C2Oc3c(cccc3OC)C=C2[N+](=O)[O-])cc1OC (configuration not stated)	TEAD-YAP block 42.9
COc1cccc(NC2=C(Cl)C(=O)N(c3ccc(C)cc3)C2=O)c1	none
COc1ccc(S(=O)(=O)N2c3ccc(Br)cc3C(C)=CC2(C)C)cc1	TEAD-YAP block 55
CCCOc1ccc(S(=O)(=O)Nc2ccc3c(c2)N(C(=O)CC)CCC3)cc1	TEAD-YAP block 58.0
Nc1ccc(-c2cc3ccccc3oc2=O)cc1	TEAD-YAP block 70.2
Cc1ccccc1-n1[nH]c(C)c(/C=N/NC(=O)C(=O)N/N=C/c2c(C)[nH]n(-c3ccccc3C)c2=O)c1=O	MITF primary 51.7
CCOC(=O)C1=C(C)N=c2s/c(=C\c3cccc(OCc4cccc5ccccc45)c3)c(=O)n2C1c1ccc2c(c1)OCO2 (configuration not stated)	none
CCOC(=O)C1CCCN(c2ncnc3scc(-c4ccccc4)c23)C1 (configuration not stated)	none
Cc1cc(/C=C2/SC(=S)NC2=O)c(C)n1-c1ccc([N+](=O)[O-])cc1	none
COc1ccc(CCNC(=O)c2ccc3nc(Nc4ccc5ncccc5c4)sc3c2)cc1	TEAD-YAP block 31.9

Screening data deposited in PubChem BioAssay by The Scripps Research Institute Molecular Screening Center.
